22 molecules from PubChem BioAssay (EPA / NIEHS) can be followed below.

Results filed as inconclusive are left out. Activity calls are given as the source filed them. How the source made its calls: active means hit-call score of the fitted dose curve at least 0.9, where 1 is the maximum; inconclusive means response in the unintended direction; inactive means score below 0.9.

Sequence of human Sirtuin 1 (SIRT1), SIRT1 (gene 23411) (Q96EB6 whole entry, looked up): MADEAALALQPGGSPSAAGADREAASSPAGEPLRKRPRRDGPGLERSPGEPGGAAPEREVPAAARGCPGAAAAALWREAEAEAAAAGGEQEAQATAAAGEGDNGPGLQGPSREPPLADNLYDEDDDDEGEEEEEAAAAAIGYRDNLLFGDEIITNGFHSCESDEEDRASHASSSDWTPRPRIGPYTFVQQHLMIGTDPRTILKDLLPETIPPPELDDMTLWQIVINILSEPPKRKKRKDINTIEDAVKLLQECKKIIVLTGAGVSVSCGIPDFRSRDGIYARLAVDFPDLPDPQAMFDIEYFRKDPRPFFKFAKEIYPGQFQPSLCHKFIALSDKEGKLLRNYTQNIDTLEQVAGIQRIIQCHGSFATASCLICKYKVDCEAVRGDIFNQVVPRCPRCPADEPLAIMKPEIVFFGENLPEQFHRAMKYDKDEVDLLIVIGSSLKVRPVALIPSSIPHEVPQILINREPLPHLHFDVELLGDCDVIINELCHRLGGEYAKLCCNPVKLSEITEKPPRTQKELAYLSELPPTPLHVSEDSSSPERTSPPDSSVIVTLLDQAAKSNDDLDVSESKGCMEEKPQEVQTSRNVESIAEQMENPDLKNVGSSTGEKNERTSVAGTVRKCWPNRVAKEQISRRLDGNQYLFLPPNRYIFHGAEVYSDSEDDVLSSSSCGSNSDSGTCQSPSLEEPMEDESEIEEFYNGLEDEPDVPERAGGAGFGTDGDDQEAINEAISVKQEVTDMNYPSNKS
Sequence of human SRC Proto-Oncogene, Non-receptor Tyrosine Kinase (SRC), SRC (gene 6714) (P12931 whole entry, looked up): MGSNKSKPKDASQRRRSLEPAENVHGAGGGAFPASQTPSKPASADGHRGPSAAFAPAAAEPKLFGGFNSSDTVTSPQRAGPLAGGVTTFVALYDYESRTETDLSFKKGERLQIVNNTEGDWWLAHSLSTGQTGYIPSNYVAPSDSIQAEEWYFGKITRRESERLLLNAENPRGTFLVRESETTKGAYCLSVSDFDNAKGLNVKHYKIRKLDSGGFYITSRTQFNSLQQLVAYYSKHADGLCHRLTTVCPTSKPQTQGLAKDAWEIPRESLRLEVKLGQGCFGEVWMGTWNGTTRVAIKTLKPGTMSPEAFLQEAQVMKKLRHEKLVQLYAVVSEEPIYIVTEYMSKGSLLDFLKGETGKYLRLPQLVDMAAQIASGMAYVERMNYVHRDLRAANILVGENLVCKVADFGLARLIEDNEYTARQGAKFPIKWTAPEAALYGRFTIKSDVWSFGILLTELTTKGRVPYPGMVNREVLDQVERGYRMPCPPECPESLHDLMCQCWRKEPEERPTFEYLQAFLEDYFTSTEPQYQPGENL
Sequence of human Sirtuin 3 (SIRT3), SIRT3 (gene 23410) (Q9NTG7 whole entry, looked up): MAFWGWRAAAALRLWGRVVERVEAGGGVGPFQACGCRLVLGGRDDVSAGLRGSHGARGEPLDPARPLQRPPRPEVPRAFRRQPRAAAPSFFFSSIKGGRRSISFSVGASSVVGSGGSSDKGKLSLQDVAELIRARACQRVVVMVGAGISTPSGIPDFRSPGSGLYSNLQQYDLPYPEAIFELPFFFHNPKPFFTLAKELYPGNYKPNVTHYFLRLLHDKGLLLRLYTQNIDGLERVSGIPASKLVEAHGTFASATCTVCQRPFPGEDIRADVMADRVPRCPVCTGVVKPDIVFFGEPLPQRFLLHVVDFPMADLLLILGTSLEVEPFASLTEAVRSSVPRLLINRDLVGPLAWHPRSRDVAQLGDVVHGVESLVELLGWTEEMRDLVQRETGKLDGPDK
Sequence of rabbit Imidazoline 2 Central (I2C), CKB (gene 100009085) (P00567 whole entry, looked up): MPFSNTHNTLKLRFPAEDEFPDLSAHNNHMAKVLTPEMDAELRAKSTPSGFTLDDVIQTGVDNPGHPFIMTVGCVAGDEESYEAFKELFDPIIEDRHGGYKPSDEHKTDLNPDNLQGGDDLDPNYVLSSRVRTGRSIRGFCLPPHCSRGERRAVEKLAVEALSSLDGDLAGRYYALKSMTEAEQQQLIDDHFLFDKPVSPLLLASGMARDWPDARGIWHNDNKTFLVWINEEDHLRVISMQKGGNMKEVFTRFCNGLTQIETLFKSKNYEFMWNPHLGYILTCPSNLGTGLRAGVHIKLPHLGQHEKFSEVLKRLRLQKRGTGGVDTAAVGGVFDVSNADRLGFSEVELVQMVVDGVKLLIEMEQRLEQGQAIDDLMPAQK
Sequence of human Protein Tyrosine Phosphatase Receptor Type M (PTPRM), PTPRM (gene 5797) (P28827 whole entry, looked up): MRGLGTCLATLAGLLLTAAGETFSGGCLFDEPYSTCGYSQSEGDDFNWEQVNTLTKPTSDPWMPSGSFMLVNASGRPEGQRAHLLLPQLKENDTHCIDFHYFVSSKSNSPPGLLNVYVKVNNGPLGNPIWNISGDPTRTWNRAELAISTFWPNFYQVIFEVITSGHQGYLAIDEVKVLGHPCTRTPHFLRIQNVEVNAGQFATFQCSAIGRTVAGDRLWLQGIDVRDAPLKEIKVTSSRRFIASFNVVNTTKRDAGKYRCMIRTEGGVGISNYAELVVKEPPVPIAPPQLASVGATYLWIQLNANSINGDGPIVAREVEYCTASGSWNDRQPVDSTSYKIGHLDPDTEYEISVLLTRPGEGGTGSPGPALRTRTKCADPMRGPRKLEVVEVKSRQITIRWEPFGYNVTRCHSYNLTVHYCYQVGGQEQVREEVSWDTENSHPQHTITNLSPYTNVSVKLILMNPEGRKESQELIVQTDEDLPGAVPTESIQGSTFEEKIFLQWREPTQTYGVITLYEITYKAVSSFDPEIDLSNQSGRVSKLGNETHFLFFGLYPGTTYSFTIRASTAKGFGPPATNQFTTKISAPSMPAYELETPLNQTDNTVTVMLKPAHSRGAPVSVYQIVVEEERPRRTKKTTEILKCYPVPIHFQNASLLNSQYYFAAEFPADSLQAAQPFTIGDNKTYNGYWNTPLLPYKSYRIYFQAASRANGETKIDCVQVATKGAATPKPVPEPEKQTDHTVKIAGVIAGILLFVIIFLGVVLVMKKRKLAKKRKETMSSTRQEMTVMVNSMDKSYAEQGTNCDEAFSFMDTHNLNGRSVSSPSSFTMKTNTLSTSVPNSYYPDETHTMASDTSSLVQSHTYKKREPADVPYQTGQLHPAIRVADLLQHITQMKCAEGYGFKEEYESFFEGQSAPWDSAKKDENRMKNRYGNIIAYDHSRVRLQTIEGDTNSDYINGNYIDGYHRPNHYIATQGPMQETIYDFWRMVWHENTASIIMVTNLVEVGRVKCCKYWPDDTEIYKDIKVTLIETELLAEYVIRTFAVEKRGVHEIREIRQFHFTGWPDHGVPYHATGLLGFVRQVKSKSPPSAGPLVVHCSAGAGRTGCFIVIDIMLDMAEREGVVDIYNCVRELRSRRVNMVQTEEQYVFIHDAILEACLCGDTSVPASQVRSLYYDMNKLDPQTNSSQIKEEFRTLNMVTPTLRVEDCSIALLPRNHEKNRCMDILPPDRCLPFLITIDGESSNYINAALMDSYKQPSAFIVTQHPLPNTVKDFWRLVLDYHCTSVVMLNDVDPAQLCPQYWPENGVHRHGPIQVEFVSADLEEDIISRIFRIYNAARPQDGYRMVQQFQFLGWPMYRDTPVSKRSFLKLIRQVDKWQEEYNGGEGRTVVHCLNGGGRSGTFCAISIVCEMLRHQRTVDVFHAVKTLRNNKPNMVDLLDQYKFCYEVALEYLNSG

One test addresses human Protein Tyrosine Phosphatase Receptor Type M (PTPRM), PTPRM (gene 5797) (UniProt P28827). Description: NVS_ENZ_hPTPRM: NovaScreen (NVS) Enzymatic Assay for human Protein Tyrosine Phosphatase Receptor Type M (PTPRM) (AID 2283215). The essentials: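 Read-out is fluorescence after electrophoretic separation of substrate and product, taken 1.33 h post-dosing with recombinant enzyme. Compounds screened at 25 uM in duplicate, then concentration series for actives; activity as signal loss relative to DMSO.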
`O=C(Oc1ccc(Br)cc1)N1CCN2CCC1CC2`: the result was inactive.

With `CCCSC(=O)N(CCC)CCC`, the outcome was inactive. `O=C(O)C1C2CCC(O2)C1C(=O)O` (stereo not given): the call was inactive.

Another test concerns the target human Sirtuin 1 (SIRT1), SIRT1 (gene 23411) (UniProt Q96EB6). Description: NVS_ENZ_hSIRT1: NovaScreen (NVS) Enzymatic Assay for human Sirtuin 1 (SIRT1) (AID 2283219). A digest of the protocol: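 Cell-free recombinant SIRT1 with a fluorescent substrate; substrate and product separated by electrophoretic mobility shift and read by fluorescence intensity, 1 h after dosing. Primary screen at 25 uM in duplicate; hits re-run in concentration-response up to 50 uM, relative to DMSO.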
In the case of `CCC[CH2][Sn]([Cl])([CH2]CCC)[CH2]CCC`, the AC50 is 7.38 µM (active). For `Clc1ccc(Cl)c(Cl)c1`, the outcome was inactive. Same read-out and setting: in the case of `Cc1ccc(N)c(N)c1` it was “inactive”.

A further test deals with human Sirtuin 3 (SIRT3), SIRT3 (gene 23410) (UniProt Q9NTG7). Description: NVS_ENZ_hSIRT3: NovaScreen (NVS) Enzymatic Assay for human Sirtuin 3 (SIRT3) (AID 2283222). The essentials:
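Cell-free enzyme assay with recombinant protein and fluorescent substrate, product separated by electrophoretic mobility shift; read 1 hour after dosing. Screened in duplicate at 25 uM, then singleton concentration-response up to 50 uM; loss of signal versus DMSO.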
For `O=C(Oc1ccc(Br)cc1)N1CCN2CCC1CC2`, the outcome was inactive. Consider `ClCCOCCCl`, for which the call was inactive. Same read-out and setting: the result for `CCCCC(CC)COC(=O)c1ccc(C(=O)OCC(CC)CCCC)c(C(=O)OCC(CC)CCCC)c1` (stereo not given) reads “inactive”.

The next test has as its target human SRC Proto-Oncogene, Non-receptor Tyrosine Kinase (SRC), SRC (gene 6714) (UniProt P12931). Description: NVS_ENZ_hSRC: NovaScreen (NVS) Enzymatic Assay for human SRC Proto-Oncogene, Non-receptor Tyrosine Kinase (SRC) (AID 2283223). The essentials:
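Compounds passing 30% inhibition at 25 uM (duplicate) were titrated to a top concentration of 50 uM. Enzyme activity read by fluorescence with mobility-shift substrate/product separation after 1 h; DMSO baseline.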
In the case of `CC(C)(C)C(O)(CCc1ccc(Cl)cc1)Cn1cncn1` (stereo not given), the molecule was called inactive. Still for that read-out and setting: in the case of `ClCCOCCCl` it was “inactive”; in that of `Cc1ccc(N)c(N)c1`, “inactive”.

Another test addresses human Tyrosine Protein Kinase Receptor Tie-2 (Tie2), TEK (gene 7010) (UniProt Q02763). Description: NVS_ENZ_hTie2: NovaScreen (NVS) Enzymatic Assay for human Tyrosine Protein Kinase Receptor Tie-2 (Tie2) (AID 2283225). The essentials: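 Substrate and product were separated by mobility shift and detected by fluorescence after a 1-hour reaction with recombinant Tie2. Chemicals passing a 25 uM single-point screen were titrated to a maximum of 50 uM. Results were normalized to DMSO baseline.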
Take `CC(C)(C)C(O)(CCc1ccc(Cl)cc1)Cn1cncn1` (stereo not given): the call was inactive. The same measure, in the same setting: the result for `O=C(Oc1ccc(Br)cc1)N1CCN2CCC1CC2` reads “inactive”; that for `CCCCC(CC)COC(=O)c1ccc(C(=O)OCC(CC)CCCC)c(C(=O)OCC(CC)CCCC)c1` (stereo not given), “inactive”.

The next test has as its target rabbit Imidazoline 2 Central (I2C), CKB (gene 100009085) (UniProt P00567). Description: NVS_ENZ_rabI2C: NovaScreen (NVS) Enzymatic Assay for rabbit Imidazoline 2 Central (I2C) (AID 2283228). A digest of the protocol: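 Rabbit brain membranes, cell-free; readout by filter-based scintillation counting 1.5 hours after dosing, loss of signal vs DMSO. Initial duplicate test at 25 uM, then concentration-response with 50 uM top concentration.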
For the molecule `CCOC(=O)[C@]1(c2ccccc2)Oc2ccccc2[C@@H]1N`, the concentration at half-maximal activity (AC50) was 4.37 µM (active). Regarding `Nc1ccc(N=Nc2ccccc2)cc1`, the result was inactive.

For `Nc1ccc([N+](=O)[O-])cc1`, the molecule was called inactive.

Regarding `CC(C)(O)c1cnn2c(-c3ccc(F)c(-c4c(F)cccc4C#N)c3)cnc2n1`, the AC50 was 0.362 µM (active). On to `Cc1ccc(N)c(N)c1`, for which the call was inactive. Same read-out and setting: in the case of `CN(C)C(=O)Nc1ccc(Cl)cc1` it was “inactive”.

Regarding `O=C(N[C@H](c1ccccc1)[C@@H]1CN2CCC1CC2)c1c(Cl)ccc(C(F)(F)F)c1Cl`, the outcome was inactive.

A further test has as its target human Vascular Endothelial Growth Factor Receptor 2 (VEGFR2), KDR (gene 3791) (UniProt P35968). Description: NVS_ENZ_hVEGFR2: NovaScreen (NVS) Enzymatic Assay for human Vascular Endothelial Growth Factor Receptor 2 (VEGFR2) (AID 2283230). A digest of the protocol: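 Cell-free recombinant VEGFR2 kinase, fluorescent substrate with electrophoretic mobility-shift separation; read 1 h after dosing. Screened at 25 uM in duplicate, hits to concentration-response up to 50 uM; loss-of-signal versus DMSO.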
For the molecule `c1ccc(NNc2ccccc2)cc1`, the outcome was inactive.

With `CNC(=O)Oc1cccc2c1OC(C)(C)C2`, the molecule was classed as inactive. As to `Clc1ccc(Cl)c(Cl)c1`, the result was inactive. For `COc1cc(C=O)cc2c1[C@H](COC(N)=O)[C@]1(OC(C)=O)ON2C[C@H]2[C@@H]1N2C(C)=O`, the result was inactive. On the same count and under the same terms, the result for `COC(=O)Nc1nc2ccccc2[nH]1` reads “inactive”.

The next test deals with sheep Cyclooxygenase-2 (Cox2), PTGS2 (gene 443460) (UniProt P79208). Description: NVS_ENZ_oCOX2: NovaScreen (NVS) Enzymatic Assay for sheep Cyclooxygenase-2 (Cox2) (AID 2283231). A digest of the protocol: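 Enzyme extracted from ovine placenta tested cell-free; activity read colorimetrically by absorbance 0.66 hour after dosing. Primary screen in duplicate at 25 uM; hits rerun as concentration series to 50 uM, loss of signal versus DMSO baseline.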
Sequence of sheep Cyclooxygenase-2 (Cox2), PTGS2 (gene 443460) (P79208 whole entry, looked up): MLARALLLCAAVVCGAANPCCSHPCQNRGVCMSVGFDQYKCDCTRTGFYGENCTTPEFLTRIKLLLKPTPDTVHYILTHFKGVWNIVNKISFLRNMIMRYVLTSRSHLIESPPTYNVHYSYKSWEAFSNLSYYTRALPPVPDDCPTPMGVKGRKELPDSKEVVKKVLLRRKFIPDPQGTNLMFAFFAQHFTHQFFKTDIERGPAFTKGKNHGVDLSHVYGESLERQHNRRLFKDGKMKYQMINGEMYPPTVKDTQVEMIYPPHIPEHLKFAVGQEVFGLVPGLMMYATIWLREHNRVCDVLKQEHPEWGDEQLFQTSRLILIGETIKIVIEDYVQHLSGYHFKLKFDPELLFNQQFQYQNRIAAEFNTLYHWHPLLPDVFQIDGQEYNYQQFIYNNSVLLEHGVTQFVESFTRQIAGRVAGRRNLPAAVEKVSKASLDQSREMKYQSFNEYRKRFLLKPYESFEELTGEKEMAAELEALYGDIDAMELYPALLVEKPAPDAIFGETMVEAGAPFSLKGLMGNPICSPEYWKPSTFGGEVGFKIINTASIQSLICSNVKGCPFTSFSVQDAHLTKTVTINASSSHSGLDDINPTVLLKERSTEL
`Cc1ccc([N+](=O)[O-])cc1`: the call was inactive. For the molecule `CC(O)CCO` (stereo not given), the molecule was called inactive. Consider `CN(C)c1ccccc1`, for which the molecule was called inactive.

As a reminder, the AC50 is the concentration giving half of the maximal activity seen.
